{
  "source": "PubChem BioAssay (NCI)",
  "note": "The panel holds about 83,000 compounds, 20% with a hit somewhere; the sample as a whole holds those more often.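 Testing used 96-well plates and a 48-hour single-concentration exposure. Example: -40 means 40% of the starting cells died.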 Values without a mark were called inactive. The source made the active and inactive calls. How the source made its calls: active means growth percent below 10; inactive means the rest.",
  "data": [
    {"tested_on": "HCC-2998 colon", "assay": "NCI-60 one-dose screen, 48 h (100 = growth as untreated, 0 = no growth, -100 = all killed)", "settings": "10 µM", "values": [
      {"smiles": "COc1ccc(-c2onc(N)c2-c2cc(OC)c3c(c2)OCO3)cc1", "growth": "52.1%"},
      {"smiles": "C[C@]12CC[C@@H]3c4ccc(O)cc4CC[C@H]3[C@@H]1CC[C@@H]2NS(=O)(=O)c1ccc(C(F)(F)F)cc1", "growth": "60.4%"},
      {"smiles": "O=C(CSc1nnc(-c2ccc(Cl)cc2)o1)Nc1ccc(C(=O)/C=C/c2ccc(Cl)cc2)cc1", "growth": "93.1%"},
      {"smiles": "Cc1cc(CCNC=O)c(C)c2c1sc1ccccc12", "growth": "104%"},
      {"smiles": "COc1cc2cc(Oc3ccc(NC(=O)c4ccc(Cl)c(C(F)(F)F)c4)cc3)c(C)nc2cc1OC", "growth": "41.3%"},
      {"smiles": "CC(C)(C)c1ccc(S(=O)(=O)N[C@H]2CC[C@H]3[C@@H]4CCc5cc(O)ccc5[C@H]4CC[C@]23C)cc1", "growth": "74.4%"},
      {"smiles": "COc1cc2cc(Oc3ccc(NC(=O)c4cccc(C(F)(F)F)c4)cc3)c(C)nc2cc1OC", "growth": "62.3%"},
      {"smiles": "COc1ccc(/C=C2\\CCCC3=C2NC(N)=NC3c2ccc(OC)c(OC)c2)cc1OC", "note": "(stereo not given)", "growth": "88%"},
      {"smiles": "Cc1c(Cl)cccc1NC(=O)CN1CCOCC1", "growth": "103%"},
      {"smiles": "CC(C)(C)OC(=O)N1CCc2c(sc3ncnc(N/N=C/c4ccc(Br)cc4)c23)C1", "growth": "72.1%"},
      {"smiles": "CCCCc1oc2ccccc2c1C(=O)c1cc(I)c(OCCN(CC)CC)c(I)c1", "growth": "-88.5% (active)"},
      {"smiles": "CCc1c2c(nc3ccc(OC(=O)N4CCC(N5CCCCC5)CC4)cc13)-c1cc3c(c(=O)n1C2)COC(=O)[C@]3(O)CC", "growth": "28.2%"},
      {"smiles": "NS(=O)(=O)Oc1ccc(-c2ccc3sccc3c2)cc1", "growth": "99.2%"},
      {"smiles": "O=C(Nc1ccc(OS(=O)(=O)c2ccccc2)cc1)C1CCCCC1", "growth": "92.4%"},
      {"smiles": "S=c1cnc2ccccc2[nH]1", "growth": "67.6%"},
      {"smiles": "COc1cc(-c2nn(-c3cccc(NC(=O)NCCNC(=O)c4cccc(C(F)(F)F)c4)c3)cc2-c2ccncc2)ccc1Cl", "growth": "67.3%"},
      {"smiles": "C[C@@H](O)[C@H]1C(=O)N2C(C(=O)O)=C(SCCN=CN)C[C@H]12", "growth": "0.878% (active)"},
      {"smiles": "CC[C@@H](C(=O)[C@@H](C)[C@@H](O)[C@H](C)[C@@H]1O[C@@H]([C@@H](CC)C(=O)O)CC[C@@H]1C)C1O[C@]2(C=CC(=O)[C@]3(CC[C@@](C)([C@H]4CC[C@](O)(CC)[C@H](C)O4)O3)O2)[C@H](C)C[C@@H]1C", "note": "(stereo not given in full)", "growth": "36.1%"},
      {"smiles": "CCC(c1ccc(OC)cc1)C(CC)c1ccc(O)c(CN2CCN(C)CC2)c1", "note": "(stereo not given)", "growth": "-1.52% (active)"},
      {"smiles": "COc1ccc(C(=O)N2C=Cc3ccccc3C2C#N)cc1", "note": "(stereo not given)", "growth": "103%"},
      {"smiles": "Cc1cc(SC#N)cc(C(C)(C)C)c1O", "growth": "109%"},
      {"smiles": "COc1ccc(-c2n[nH]nc2-c2cc(OC)c3c(c2OC)OCO3)cc1", "growth": "39.6%"},
      {"smiles": "CN1C(C(=O)Nc2ccccn2)=C(O)c2sc(Cl)cc2S1(=O)=O", "growth": "95.1%"},
      {"smiles": "Clc1ccc2c(c1)C(N1CCNCC1)=Nc1ccccc1O2", "growth": "-25.4% (active)"},
      {"smiles": "CC(C)(C)c1ccc(S(=O)(=O)N[C@H]2CC[C@H]3[C@@H]4CCc5cc(O)c([N+](=O)[O-])cc5[C@H]4CC[C@]23C)cc1", "growth": "92.5%"},
      {"smiles": "COc1cc(-c2csc(NC(=O)Nc3ccc(Cl)c(C(F)(F)F)c3)n2)cc(OC)c1OC", "growth": "21.4%"},
      {"smiles": "Brc1ccc2c(c1)-c1ccccc1C1=NCCN12", "growth": "13.5%"},
      {"smiles": "CC(C)N(CCOc1cccc(-c2nc3sccn3c2-c2ccnc(S(C)(=O)=O)n2)c1)C(C)C", "growth": "95.9%"},
      {"smiles": "Cc1ccc(/C=C/C(=O)C(=O)/C=C/c2ccc(C)cc2)cc1", "growth": "110%"},
      {"smiles": "O=C(Nc1cc(Cl)cc2c1-c1ccc(Cl)cc1C2O)C(Cl)Cl", "note": "(stereo not given)", "growth": "95.2%"},
      {"smiles": "COc1cc(Cc2cc(-c3ccccc3)n[nH]c2=O)cc(OC)c1OC", "growth": "79.1%"},
      {"smiles": "Cc1cc(C(C#N)c2ccc(Cl)cc2)c(Cl)cc1NC(=O)c1cc(I)cc(I)c1O", "note": "(stereo not given)", "growth": "17.4%"},
      {"smiles": "C/C=C/C1=CN2C(=O)c3cc(OC4OC(C)C(NC)C(C)(O)C4O)c(C)c(O)c3N=C[C@@H]2C1", "note": "(stereo not given in full)", "growth": "-56.7% (active)"},
      {"smiles": "CNC(=O)c1c(I)c(NC(C)=O)c(I)c(C(=O)O)c1I", "growth": "106%"},
      {"smiles": "COc1ccc(Nc2cnc3cc(NS(=O)(=O)c4ccc(C)cc4)ccc3n2)cc1", "growth": "93.6%"},
      {"smiles": "COc1cc(-c2nn(-c3ccc(NC(=O)NCCCNC(=O)c4ccccc4)cc3)cc2-c2ccncc2)ccc1Cl", "growth": "32%"},
      {"smiles": "OCC1OC(n2ccc3c(NO)ncnc32)C(O)C1O", "note": "(stereo not given)", "growth": "-38.7% (active)"},
      {"smiles": "C[C@]12CC[C@@H]3c4ccc(OS(=O)(=O)O)cc4CC[C@H]3[C@@H]1CC[C@@H]2NS(=O)(=O)c1ccc(-c2ccccc2)cc1", "growth": "80.9%"},
      {"smiles": "CCN1CCN(CCC(=O)Nc2cccc(-n3cc(-c4ccncc4)c(-c4ccc(Cl)c(OC)c4)n3)c2)CC1", "growth": "43.8%"},
      {"smiles": "COc1ccc(-c2nnc(SCC(=O)Nc3ccc(C(=O)/C=C/c4ccccc4)cc3)n2-c2ccccc2)cc1OC", "growth": "110%"}
    ]}
  ]
}
